# Measurements reported in publication PMC5540273 (PLoS ONE, 2017).
# System: IRAK4
# Details: concentration: 1 μM, replicates: in singlicate; n = 1
# 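Also: KINOMEscan kinase panel screen.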
row,Structure (SMILES),%Inh
1,N#Cc1ccc(-c2cc(-c3c[nH]nc3-c3ccccn3)ccn2)cc1 [GW693028],22%
2,CCc1ccnc(/C=C/c2n[nH]c3cc(Sc4ccccc4C(=O)NC)ccc23)c1,5%
3,Cc1cccc(-c2nc(Nc3ccc4ncsc4c3)c3ccccc3n2)n1 [GW867588],0%
4,O=C1NC(=O)C(N2CCc3ccccc32)=C1c1cccc(Cl)c1 [SB-408010],0%
5,NS(=O)(=O)c1cccc(-c2ccc3ncc(N4CCOCC4)nc3c2)c1 [GSK1535721],11%
6,CN1c2ccc(CNc3ccc(F)cc3)cc2-c2c(cnn2C)S1(=O)=O,0%
7,Cn1ccc2ncnc(Oc3ccc(NC(=O)Nc4ccncc4)c(Cl)c3)c21,7%
8,COc1cc(Nc2nccc(N3CCC(NC(=O)c4cccc(NC(C)=O)c4)C3)n2)cc(OC)c1OC (stereo not drawn) [GSK1379754],12%
9,CSc1ccc(-c2cc3ncnc(SCC(=O)O)c3s2)cc1,9%
10,CC(C)(C)n1cnc2c(N)ncnc21 [SKF-97359],0%
11,Cc1nnc(-c2ccc(C)c(-c3ccc(C(=O)Nc4ccc(NS(C)(=O)=O)cc4)cc3)c2)o1 [GW702865],0%
12,COc1ccc(S(=O)(=O)NC2CCN(c3cc(C)nc(Nc4cccc(C#N)c4)n3)CC2)cc1.O=C(O)C(F)(F)F [GSK1653539],0%
13,Cc1c2ccc(N(C)c3ccnc(Nc4cccc(S(N)(=O)=O)c4)n3)cc2nn1Cc1ccccc1.Cl.Cl [GW787226],0%
14,COc1cc2c(cc1OC[C@@H](O)CO)ncc1c3ccc(C#N)cc3[nH]c21,99.9%
15,O=C(NCCCN1CCOCC1)c1cccc(Nc2nccc(Nc3ccc(Oc4ccccc4)cc3)n2)c1 [GW663929],0%
16,Cc1ccc(NC(=O)c2ccnc(N3CCN(C)CC3)c2)cc1-c1ccc(C(=O)NCC2CC2)cc1 [GW775604],0%
17,O=C(Nc1n[nH]c2cc(-c3cccc(F)c3)ccc12)C1CC1 [SB-735464],17%

row,Structure (SMILES),%Inh
1,COc1ccc(Nc2nccc(N3CCC(NC(=O)Nc4cccc(C(C)=O)c4)C3)n2)cc1 (stereo not drawn) [GSK1379731],4%
2,COCCNC(=O)c1ccc(-c2cc(C(=O)NC3CC3)cc(F)c2C)cc1 [GW868318],13%
3,COc1ccc(CNC(=O)NC2CCN(c3ccnc(Nc4ccc(OC)cc4)n3)C2)cc1 (stereo not drawn) [GSK1379727],4%
4,Nc1nccc(-c2c(-c3ccc(F)cc3)ncn2C2CCN(CC(F)(F)F)CC2)n1 [SB-236560],0%
5,O=C(NCCNc1ccnc(Nc2ccc(F)cc2)n1)Nc1ccccc1F [GSK1379880],11%
6,O=C(Nc1cccc(-c2nn3ncccc3c2-c2ccnc(Nc3cccc(C(F)(F)F)c3)n2)c1)c1c(F)cccc1F [GSK299495],21%
7,COc1ccc(Nc2ncc(C#N)c(Nc3ccccc3C(N)=O)n2)cc1N1CCN(C)CC1.Cl [GSK1558669],99.4%
8,O=c1cc(N2CCOCC2)nc2n(Cc3cccc4ccccc34)ccn12 [GSK2333389],20%
9,Fc1ccc(-c2ncn(CCCN3CCOCC3)c2-c2ccccn2)cc1 [SB-211742],0%
10,CN1c2ccc(NCc3ccc(F)cc3)cc2-c2c(cnn2C)S1(=O)=O,0%
11,Nc1nc(-c2ccc3c(N)n[nH]c3c2)cc(N2CCCC2)n1 [GSK2227430],2%
12,[2H]C([2H])(c1cccc(C(F)(F)F)c1C)n1ccn2c(=O)nc(N3CCOCC3)cc12 [GSK2336394],16%
13,COc1cc2ncn(-c3cc(OCc4sccc4Cl)c(C(N)=O)s3)c2cc1OC [GSK448459],4%
14,COc1cc2c(cc1OCCN1CCN(C)CC1)ncc1c3ccc(C#N)cc3[nH]c21,100%
15,Cc1nnc(-c2ccc3occ(-c4ccc(C(C)O)cc4)c3c2)o1 (stereo not drawn),32%
16,Cn1cc(-c2ccc3c(c2)CCN3C(=O)Cc2ccccc2Cl)c2c(N)ncnc21 [GSK2608885],0%
